DT40 TDP1 no CPT: qHTS for Inhibitors of human tyrosyl-DNA phosphodiesterase 1 (TDP1): qHTS in cells in absence of CPT. DT40 Tdp1-/- hTDP1 cells, no CPT, ATP luminescence, 48 h. AID 686978, 2013. Potency, µM (highest dose often 46.2 µM), inactives show at the top dose activity change, negative = growth inhibition, most hits filed as inhibitors. actives 15% (n = 420,000); also: nearly all actives have a fitted effect of over 55% in size
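Growth kinetics read by CellTiter-Glo luminescence after ≥48 hr at 37 °C. Cells: DT40 Tdp1-/- stably carrying human TDP1, 400 per well, compound exposure in the absence of CPT (DMSO vehicle).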
Gal4-VP16 FLuc: inhibits Gal4-VP16 luciferase reporter, ROR gamma counter-screen; Potency, µM (highest dose often 53.6 µM), for the others: at the top dose activity, negative = inhibition, hits mostly inhibitors; actives 3.5% (n = 310,000); Drosophila S2 Gal4-VP16 UAS-luciferase, luminescence, 20 h;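 also: Gal4-VP16 expression switched on by copper sulfate through the metallothionein promoter; nearly all actives have a fitted effect of over 50% in size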
TDP1 inh: blocks human tyrosyl-DNA phosphodiesterase 1. Q9NUW8. recombinant TDP1, AlphaScreen DNA substrate cleavage. Potency, µM (series often up to 130 µM), inactives show top-dose activity change, negative = inhibition, actives largely listed as inhibitors. actives 0.28% (n = 350,000); also: nearly all actives have a fitted effect of over 40% in size
Target sequence (Q9NUW8 whole entry, looked up): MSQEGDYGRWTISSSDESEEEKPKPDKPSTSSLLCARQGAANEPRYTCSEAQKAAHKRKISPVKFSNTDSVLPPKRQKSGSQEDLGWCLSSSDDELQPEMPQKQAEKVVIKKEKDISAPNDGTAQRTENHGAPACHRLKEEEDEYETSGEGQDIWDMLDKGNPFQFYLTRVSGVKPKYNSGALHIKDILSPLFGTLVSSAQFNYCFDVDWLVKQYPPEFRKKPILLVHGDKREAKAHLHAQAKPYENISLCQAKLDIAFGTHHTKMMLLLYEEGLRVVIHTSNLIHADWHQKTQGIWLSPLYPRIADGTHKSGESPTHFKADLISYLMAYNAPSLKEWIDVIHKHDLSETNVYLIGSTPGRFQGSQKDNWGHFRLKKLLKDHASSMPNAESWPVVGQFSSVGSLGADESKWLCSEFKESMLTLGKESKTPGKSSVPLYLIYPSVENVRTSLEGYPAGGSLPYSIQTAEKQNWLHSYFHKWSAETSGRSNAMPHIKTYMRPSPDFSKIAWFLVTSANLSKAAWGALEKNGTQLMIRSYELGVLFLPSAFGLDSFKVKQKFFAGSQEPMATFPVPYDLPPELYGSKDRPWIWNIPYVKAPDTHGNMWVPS
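Tdp1 1 nM final; 15 min RT w/ cpd; substrate 15 nM, 5 min; beads 10 ug/ml, 10 min; AlphaScreen read. Neg ctrl: no enzyme.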
DT40 TDP1 CPT: DT40-hTDP1 cell growth loss with CPT. chicken DT40 Tdp1-/-;hTDP1 cells + 20 nM CPT, ATP luminescence, 48 h. Potency, µM (doses to about 46.2 µM), inactives show at the highest dose activity change, negative = growth inhibition, most hits filed as inhibitors. actives 12% (n = 420,000). AID 686979; also: nearly all actives have a fitted effect of over 55% in size
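Chicken DT40 Tdp1-/- cells complemented with human TDP1, 400 cells/well, exposed to compounds plus 20 nM camptothecin for at least 48 h at 37 C; viability read as ATP content by CellTiter-Glo luminescence.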
RORg inh: ROR gamma (mouse) transcription inhibition; actives 5.4% (n = 310,000); AID 2551; P51450; Potency, µM (highest dose often 53.6 µM), for inactives: at the top dose activity change, negative = inhibition, actives largely listed as inhibitors; Drosophila S2 Gal4-RORgamma UAS-luciferase reporter, 20 h; also: nearly all actives have a fitted effect of over 60% in size
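A Gal4/UAS one-hybrid system in insect cells: metallothionein-promoter Gal4–ROR gamma fusion plus Photinus luciferase reporter. Copper sulfate 700 uM final, 20 hr ambient incubation, luminescent detection after 10 min with reagent.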
Numbers without * were called inactive; ? = inconclusive; . = no result given; [ ] = another dose, or the depositor's remark. Compounds with a hit are over-represented: about 19% of the library has one in this group of screens. Calls follow the shape of the dose curve; as a rule, active = well fitted curve in the direction sought with a large enough effect; inconclusive = small, poorly fitted or top-dose-only effect, or another doubt; inactive = no such curve, though single readings can be large; an effect the other way counts as inactive or inconclusive. % is scaled to controls: 0 for no effect and ±100 for the full control effect; potency is read from the fitted curve at half-maximal effect.

SMILES	DT40 TDP1 no CPT	Gal4-VP16 FLuc	TDP1 inh	DT40 TDP1 CPT	RORg inh
Cc1cccc(NC(=O)CSc2cn(CC(=O)N3CCC(C)CC3)c3ccccc23)c1C	9.2µM*	.	-5.1%	23.1µM*	.
COCCNc1nc2c(-c3cccc(C(F)(F)F)c3)nnn2c2ccccc12	-20.8%	11.5%	.	2.2%	-21.5%
Cc1ccc(C(=O)NNC(=O)c2ccccc2)cc1S(=O)(=O)N1CCCCC1	-29.0%	.	-7.8%	-1.9%	.
O=C(Cn1cnc([N+](=O)[O-])n1)N/N=C/c1ccccc1O	16.4µM*	?	6.7%	16.4µM*	7.08µM*
COc1ccc(OC)c(/C=C/C(=O)c2ccc3c(c2)OCCO3)c1	?	-24.7%	.	?	10µM*
COC(=O)CN1C(=O)C(O)(CC(=O)c2cccc(Br)c2)c2ccccc21 (configuration not stated)	?	?	-3.9%	29.1µM*	3.3%
Cc1nn(-c2ccc(Cl)c(Cl)c2)c(=O)c2ccccc12	-23.9%	?	0.0%	-27.6%	28.8%
O=C(NCC1CCN(Cc2cccc(Cl)c2)CC1)C1CCCN(c2ncnc3c2nc2n3CCCCC2)C1 (configuration not stated)	?	-6.3%	2.3%	25.9µM*	20.9%
CC1=C(C(=O)Nc2cc(C(=O)N3CCN(c4ccc(Cl)cc4)CC3)ccc2C)SCCO1	14.6µM*	.	.	18.4µM*	.
CCC(C)[C@H](NC(=O)N1CCn2c1nc1ccccc12)C(=O)NCc1ccccc1 (some centres not stated)	?	-3.4%	3.5%	?	3.7%
COC(=O)c1ccc(OCC(O)CN2CCN(C(=O)c3ccco3)CC2)cc1 (configuration not stated)	-4.5%	-2.0%	.	5.3%	-7.5%
O=C(CN1C(=O)NC2(CCCCCC2)C1=O)c1ccc(F)cc1	-25.0%	.	.	-27.0%	.
Cc1cc(Cl)ccc1C(=O)C1CCCN(C(=O)c2ccoc2)C1 (configuration not stated)	14.6µM*	?	5.4%	?	?
CCOC(=O)c1c(C)[nH]c(C(=O)OCc2csc(CC(=O)Nc3ccccc3C)n2)c1C	13µM*	.	.	16.4µM*	.
CS(=O)(=O)N(CC(=O)Nc1ccccc1C(=O)N1CCOCC1)c1cccc([N+](=O)[O-])c1	15.5%	-3.4%	2.1%	16.5%	-9.2%
Cc1cccc[n+]1CC(=O)Nc1ccc([N+](=O)[O-])cc1	-8.1%	-3.3%	3.3%	-20.5%	-37.3%
O=C(Nc1ccccc1Oc1cccnc1)C1CCCN(Cc2cccc(Cl)c2)C1 (configuration not stated)	-16.3%	3.9%	0.6%	-29.5%	3.2%
CSc1nsc(SC)c1CO	-1.7%	-12.5%	8.6%	-4.7%	-33.0%
Cc1ccc(C)c(NC(=O)CCN2CCN(C)CC2)c1	1.1%	8.5%	.	9.3%	14.2%[1.91 µM]
CC(=O)Nc1ccc(NC(=S)NC(=O)c2ccc(-c3ccccc3)cc2)cc1	-6.0%	.	.	-3.3%	.
CCCc1nc(SCC(=O)Nc2nnc(CC)s2)c2c(=O)n(C)c(=O)n(C)c2n1	3.26µM*	5.01µM*	3.0%	6.51µM*	-21.0%
O=c1[nH]c(NNC(=S)NC2CCCCC2)nc2c1C1(CCCC1)Cc1ccccc1-2	-1.0%	25.1µM*	10.0%	-0.3%	2.82µM*
O=C(Nc1ccccc1)c1cc(C2CCCCN2C(=O)c2ccccc2)on1 (configuration not stated)	?	.	.	20.6µM*	.
CN1CCN(CCCOc2ccc(-c3ccccc3)cc2)CC1	16.4µM*	-6.9%	.	?	1.8%
COc1cccc(N2CCN(C(=O)c3cc4c(s3)-c3c(C)cccc3OC4)CC2)c1	23.1µM*	.	4.9%	?	.
O=C(COC(=O)c1cccc(Br)c1)Nc1ccc2[nH]c(=O)[nH]c2c1	12.5%	.	.	8.1%	.
